{"source": "the OligoGym collection"}
{"target": "SLMAP", "test": "pooled miR-30 sensor sort-seq; sequence = guide strand", "details": "shRNA"}
{"sequence": "TTGAAGATAAAACTTGCCCGTC", "sensor-assay potency score (higher = more potent)": 0.116}
{"sequence": "TATTCTTGTACTTCTGCTGTTT", "sensor-assay potency score (higher = more potent)": -0.0967}
{"sequence": "TTTGTTTACTTGTTCTAGCTAG", "sensor-assay potency score (higher = more potent)": 0.257}
{"sequence": "TAATTCTCTTAATTCTTCCTGA", "sensor-assay potency score (higher = more potent)": 0.412}
{"sequence": "ATACTCTTTCTGCACATCCTTT", "sensor-assay potency score (higher = more potent)": -0.952}
{"sequence": "TCAACTTCTCTAGTTCACCTTG", "sensor-assay potency score (higher = more potent)": 0.0522}
{"sequence": "TTTAATGTTATAAATAATCTGG", "sensor-assay potency score (higher = more potent)": -0.423}
{"sequence": "TTCATCTCTAGTACTTGTGATT", "sensor-assay potency score (higher = more potent)": -0.717}
{"target": "SMAD4", "test": "pooled miR-30 sensor sort-seq; sequence = guide strand", "details": "shRNA"}
{"sequence": "TTACTTGTTGGTGTATTCGTAA", "sensor-assay potency score (higher = more potent)": -0.078}
{"sequence": "TTAACTTTGAGAACTTCTCTGC", "sensor-assay potency score (higher = more potent)": 0.783}
{"sequence": "TAGAATGATATACATATCGATG", "sensor-assay potency score (higher = more potent)": -1.35}
{"sequence": "TTCCAGGTGATACAACTCGTTC", "sensor-assay potency score (higher = more potent)": -1.63}
{"sequence": "TTAGGTAGAGTGACGCTGCTTT", "sensor-assay potency score (higher = more potent)": 0.626}
{"sequence": "TTCTTAGCAACCAACCTTGTGC", "sensor-assay potency score (higher = more potent)": -0.338}
{"sequence": "TTACAATACATTATTAACTTAC", "sensor-assay potency score (higher = more potent)": -0.987}
{"sequence": "TTAGCAACCAACCTTGTGCCTA", "sensor-assay potency score (higher = more potent)": -0.621}
{"sequence": "TTTGAATTGAATGTCCTTCAGT", "sensor-assay potency score (higher = more potent)": -0.388}
{"sequence": "TTGTATTTTGTAGTCCACCATC", "sensor-assay potency score (higher = more potent)": -1.39}
{"sequence": "TACATTCCAACTGCACACCTTT", "sensor-assay potency score (higher = more potent)": -0.752}
{"sequence": "TAACTCTGTACAAAGACCGCGT", "sensor-assay potency score (higher = more potent)": 0.679}
